The record followed here is PubChem BioAssay (EPA / NIEHS).

Values joined by “and” are separate entries in the source; they are usually repeats but may differ in a detail not shown here. Identical values can stand only once. Active and inactive are the calls of the source. The calls were made as follows: active = hit-call score of the fitted dose curve at least 0.9, where 1 is the maximum; inactive = score below 0.9.

The experiment is described as follows: APR_HepG2_CellLoss_1hr: Apredica 1-hour HepG2 Assay for Cell Loss (AID 2282668).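 Also: curves fitted both ways against DMSO so gain or loss of cells counts.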 The settings on record: high-content imaging. The protocol: APR_HepG2_1hr is a cell-based, multiplexed-readout assay that uses HepG2, a human liver cell line, with measurements taken at 1 hour after chemical dosing in a 384-well plate.APR_HepG2_CellLoss_1hr is one of 10 assay component(s) measured or calculated from the APR_HepG2_1hr assay. It is designed to make measurements of cell number, a form of viability reporter, as detected with fluorescence intensity signals by HCS Fluorescent Imaging technology.Data from the assay component APR_HepG2_CellLoss_1hr was analyzed into 1 assay endpoint. This assay endpoint, APR_HepG2_CellLoss_1hr, was analyzed with bidirectional fitting relative to DMSO as the negative control and baseline of activity. Using a type of viability reporter, measures of all nuclear dna for gain or loss-of-signal activity can be used to understand the viability at the cellular-level. Furthermore, this assay endpoint can be referred to as a secondary readout, because this assay has produced multiple assay endpoints where this one serves a viability function. To generalize the intended target to other relatable targets, this assay endpoint is annotated to the cell cycle intended target family, where the subfamily is proliferation.
Cells were treated with dimethyl sulfoxide (DMSO) as a solvent control at a final concentration of 0.5% v/v or with compounds in DMSO with a resulting final DMSO concentration of 0.5% v/v. Compound treatment was done at concentrations of 0.39, 0.78, 1.56, 3.12, 6.24, 12.5, 25, 50, 100, and 200 uM in duplicate on each plate. Cells were treated with compounds for 1, 24, or 72 hr. Carbonyl […] m-chloro-phenylhydrazone (CCCP) and taxol were used as positive controls for mitochondrial function and cytoskeletal stability, respectively; DMSO served as the negative control for this experiment. Cells were fixed by the direct addition of 50 uL formaldehyde in Hank's Balanced Salt Solution (HBSS) to a final concentration of 3.7%. After incubation in the fixation medium for 30 min at room temperature (293-298 K), cells were rinsed twice with HBSS and treated with cell permeabilization buffer (16 uL of 0.5% Triton X-100) for 10 min at room temperature (293-298 K) before labeling. For mitochondrial membrane potential and mitochondrial measurements, pre-fixed cells were incubated with 50 uL of MitoTracker Red CMXRos (Invitrogen) at a concentration of 250 nM for 30 min before fixation. In the remaining cases, post-fixed cells were labeled by incubation with a multiplexed mixture of primary antibodies in HBSS for 60 min at room temperature (293-298 K) to detect immunoreactivity of c-Jun (1:500), phospho-histone H3 (1:100), phospho-histone H2A.x (1:200), p53 (1:400), alpha-tubulin (1:200) and Hoechst 33342 (2 ug/mL). Cells were labeled for multiplexed imaging on two separate plates: a) Hoechst 33342, MitoTracker Red, phospho-histone H3, and alpha-tubulin, and b) Hoechst 33342, phospho-histone H2A.x, and c-Jun. A final rinse with HBSS (50 uL) was performed before analysis. The primary and secondary antibodies for the proteins were phospho-histone H3 (rabbit anti-phospho-histone H3 and FITC-donkey anti-rabbit IgG), phospho-histone H2A.x (mouse anti-phospho-histone H2A.x and FITC-donkey anti-mouse IgG), c-Jun (rabbit anti-phospho-c-Jun and Cy3-donkey anti-rabbit IgG), p53 (sheep anti-p53 and Cy5-donkey anti-sheep IgG), alpha-tubulin (mouse anti-alpha-tubulin and Cy5-donkey anti-mouse IgG). These antibodies are available as the CellCiphr HepG2 assay kit (Millipore).Digital images of each well were captured using a Cellomics ArrayScan VTI (Thermo Scientific Cellomics) (0.8 NA objective, 0.63x optical coupler, and XF-93 filter set) at 20x magnification. The images were acquired using the autofocus feature of the ArrayScan instrument, which entails the following steps. First, the camera focuses on channel 1 (Hoechst 33342), where nuclei are identified. Second, a Z offset of 1 um is used for capturing mitochondria (MitoTracker Red). […]
Regarding `CNC(=S)S`, the call was inactive.

For `CC(C)C1(C)N=C(c2nc3ccccc3cc2C(=O)O)NC1=O` (stereo not given), the call was inactive.

On to `COc1ccc(C(c2ccc(OC)cc2)C(Cl)(Cl)Cl)cc1`, for which the molecule was classed as inactive.

Take `COC(=O)C=C(C)OP(=O)(OC)OC`: the outcome was inactive.

Regarding `COC(=O)c1ccccc1C(=O)OC`, the call was inactive.

Turning to `Cc1ccc(-c2c(Cl)nc(C#N)n2S(=O)(=O)N(C)C)cc1`, the result was inactive.

As to `CCNc1nc(Cl)nc(NC(C)C)n1`, the call was inactive.

Regarding `COc1nc(C)nc(NC(=O)NS(=O)(=O)c2ccccc2CCC(F)(F)F)n1`, the molecule was called inactive.

For the molecule `O=C(Nc1ccccc1)Nc1ccnc(Cl)c1`, the result was inactive.

Consider `COc1cnc(OC)n2nc(NS(=O)(=O)c3c(OCC(F)F)cccc3C(F)(F)F)nc12`, for which the molecule was classed as inactive.

As to `COC(=O)C(C)Oc1ccc(Oc2ccc(Cl)cc2Cl)cc1` (stereo not given), the outcome was inactive.

For `C=CC1(C)OC(=O)N(c2cc(Cl)cc(Cl)c2)C1=O` (stereo not given), the outcome was inactive.

`COc1nc(C)nc(NC(=O)NS(=O)(=O)c2ccccc2Cl)n1`: the call was inactive.

In the case of `CCCCOC(=O)c1ccccc1C(=O)OCCCC`, the molecule was classed as inactive.

As to `C=CCC1=C(C)[C@@H](OC(=O)[C@@H]2[C@@H](C=C(C)C)C2(C)C)CC1=O`, the molecule was called inactive.

With `OC(c1ccc(Cl)cc1)(c1cncnc1)c1ccccc1Cl` (stereo not given), the molecule was called inactive.

Take `COP(N)(=O)SC` (stereo not given): the call was inactive.

Regarding `CC1=C(C(=O)Nc2ccccc2)SCCO1`, the outcome was inactive.

With `COC(=O)N(OC)c1ccccc1COc1ccn(-c2ccc(Cl)cc2)n1`, the molecule was called inactive.

`Oc1ccccc1-c1ccccc1`: the result was inactive.

As for `O=C(O)COc1nc(Cl)c(Cl)cc1Cl`, the molecule was called inactive.

In the case of `CCCCNC(=O)n1c(NC(=O)OC)nc2ccccc21`, the outcome was inactive.

In the case of `CCOP(=S)(OCC)SCn1c(=O)oc2cc(Cl)ccc21`, the molecule was called inactive.

As to `CN(C)C(=S)SSC(=S)N(C)C`, the result was inactive.

Take `CC1COC(Cn2cncn2)(c2ccc(Oc3ccc(Cl)cc3)cc2Cl)O1` (stereo not given): the molecule was called inactive.

As for `CC(C)(C)c1ccc(CSc2cnn(C(C)(C)C)c(=O)c2Cl)cc1`, the molecule was called inactive.

On to `CCOc1cc(Oc2ccc(C(F)(F)F)cc2Cl)ccc1[N+](=O)[O-]`, for which the molecule was classed as inactive.

Take `N#CC(CCc1ccc(Cl)cc1)(Cn1cncn1)c1ccccc1` (stereo not given): the molecule was classed as inactive.

For `CC(C)Oc1cc(-n2nc(C(C)(C)C)oc2=O)c(Cl)cc1Cl`, the result was inactive.

For the molecule `CO/C=C(/C(=O)OC)c1ccccc1Oc1cc(Oc2ccccc2C#N)ncn1`, the result was inactive.

A word on the AC50: it is the midpoint of the concentration-response curve, whichever way the signal moves. With `CCCCNC(=O)OCC#CI`, the AC50 was 100 µM (active) and 129 µM (active).

As to `COc1nc(NC(C)C)nc(NC(C)C)n1`, the result was inactive.

As for `CON(C)C(=O)Nc1ccc(Cl)c(Cl)c1`, the call was inactive.

Turning to `CCOC(=O)C(Cl)Cc1cc(-n2nc(C)n(C(F)F)c2=O)c(F)cc1Cl` (stereo not given), the molecule was called inactive.

For `CCc1nn(C)c(C(=O)NCc2ccc(C(C)(C)C)cc2)c1Cl`, the call was inactive.

For `CCON=C(CC)C1=C(O)CC(c2c(C)cc(C)cc2C)CC1=O` (stereo not given), the outcome was inactive.

As to `N#Cc1nn(-c2c(Cl)cc(C(F)(F)F)cc2Cl)c(N)c1S(=O)C(F)(F)F` (stereo not given), the result was inactive.

Regarding `Fc1ccc(Oc2ccnc3cc(Cl)cc(Cl)c23)cc1`, the molecule was called inactive.

As for `O=C(O)c1nc(Cl)ccc1Cl`, the molecule was classed as inactive.

For the molecule `COP(=S)(OC)Oc1nc(Cl)c(Cl)cc1Cl`, the result was inactive.
